Values joined by “and” are separate entries in the source; they are usually repeats but may differ in a detail not shown here. Identical values can stand only once. Active and inactive are the calls of the source. Unless noted, how the calls were made is not given here.

Test [1] in a line: compounds altering circadian rhythm period length – cell-based, LOPAC library, luminescence reporter (AID 2774).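 Further: values are relative to mean of DMSO wells on each plate.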 Particulars: circadian reporter cells, at 7 µM, actives lie on both sides.
The test system of test [2] is Aerobactin synthetase IucA (Klebsiella pneumoniae, hypervirulent). Put plainly: biochemical IucA inhibition screen of LOPAC library by absorbance (AID 1346212).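 Further: 100% = no compound wells and 0% = no enzyme wells.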 To be noted: IucA enzyme assay, absorbance (OD) readout; stronger effect = lower value;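 tested at 8 µM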.
The nature of test [3]: P. berghei load reduction in hepatocytes – cell-based, HepG2, luciferase luminescence, HepG2 viability, primary screen (AID 624349; in the data active means parasite load remaining mostly below about 12%, no sharp cut-off; inactive means mostly above about 10%;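 further: 100% = mean of DMSO negative control wells on the same plate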). To be noted: P. berghei liver stage in HepG2, luciferase luminescence, concentration not given here; parasite load remaining: stronger effect = lower value; viability: measured here: HepG2 viability without parasites.
Test [4] concerns Hepatitis C virus NS3 helicase. Put plainly: blockers of NS3h binding to ssDNA – biochemical, fluorescence polarization, LOPAC1280 library, primary screen (AID 687035; in the data active means inhibition above about 37%). Particulars: Purified HCV NS3 helicase, Cy5-dT15 ssDNA binding fluorescence polarization; stronger effect = higher value; concentration not given here. A general note: In fluorescence polarisation assays a small probe gives low polarisation when free and higher when bound to something large.

Test [5] in a line: compounds altering Cy5-DNA-NS3h complex signal – biochemical, LOPAC1280, artefact control for HCV NS3 helicase inhibitor project (AID 687037). To be noted: Cy5-DNA-NS3h complex fluorescence interference counterscreen. Background: The purpose of a counterscreen is to sort out artefacts and off-target activity.
Test [6] can be described thus: viability loss with induced miR-34 in A549 – imaging, A549 dox-inducible miR-34, nuclei and caspase counts, primary screen (AID 1347080;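 active means compounds whose cell count with miR-34 switched on is under 0.7 times the count with it off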). To be noted: A549 miR-34 inducible, Hoechst nuclei count, 48 h.
The nature of test [7]: blockers of cellular phospholipid synthesis – cell-based, LOPAC library, screen 4, primary screen (AID 1347384). Particulars: animal cells, phospholipid biosynthesis inhibition screen; at 10 µM.
Test [8] in a line: galactose survival enhancers in mitochondrial complex I cybrids – cell-based, galactose medium, ATP luminescence, primary screen (AID 1645843;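 active means z-score of at least 1.8 in each of two replicates, scored against plate mean and spread of sample wells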;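 further: positive z means more ATP and so rescue of galactose-driven cybrid death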). Particulars: complex I mutant cybrid cells, 72 h, stronger effect = higher value.
A short description of test [9]: compounds altering viability of human ES cells (AID 493140).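 Further: cells exposed to compounds for four days before counting.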 To be noted: human embryonic stem cell survival screen; stronger effect = higher value.
The nature of test [10]: MELAS cybrid and Rieske KO viability enhancers – cell-based, MELAS cybrids, Rieske KO mouse fibroblasts, CellTiter-Glo, primary screen (AID 1508586;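 active means mean z-score across replicates of 1.96 or higher in either the MELAS or the Rieske mutant cell line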;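 further: z relative to plate mean and SD of compound and empty wells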). Particulars: low glucose. A general note: In ATP-based viability assays light output follows the ATP content of the culture.
Where [11] appears, read: measured here: relative caspase fold change +Dox/-Dox.
The mark [12] stands for this setting: measured here: total cells with miR-34 induction, stronger effect = lower value.
The mark [13] stands for this setting: measured here: total cells without miR-34 induction.
The mark [14] stands for this setting: stronger effect = lower value, cell number ratio, induced over uninduced.

What is called remaining activity is the signal under treatment as a percentage of the control signal. Regarding `CNC(=O)OCC[N+](C)(C)C`, in test [1], the period change was -0.01 h (inactive). In test [2], the remaining activity is 109% (inactive).
The term viability denotes a per cent measure of how many cells are alive, often set against a control. A word on the inhibition: it is the change of the read-out against control, counted positive when it falls. In the case of `O=[N+]([O-])/C=C/c1ccc2c(c1)OCO2`, in test [3], the parasite load remaining is 42.5% (inactive). In [3], the viability turned out to be 65.7%. Also, the inhibition in test [4] was -1% (inactive). Besides, the fluorescence ratio (interference) in test [5] is 1 (inactive). For the same compound, the remaining activity in test [2] is 107% (inactive). Further, the fold change in test [6] (stronger effect = lower value) was 1.45 (inactive); in test [6] (setting [11]) it was 0.546. For the same compound, the values for the cell count in test [6] (setting [12]) and in [6] (setting [13]) were 2000 and 1380, respectively. Further, the outcome in test [7] was inactive. In test [8], the z-score was -0.995 (inactive).
Consider `c1ccc(C2(c3ccccc3)CC2C2=NCCN2)cc1` (centres undefined), for which the inhibition in test [4] was -3% (inactive). The fluorescence ratio (interference) in [5] is 0.9 (inactive). Further, the remaining activity in [2] was 115% (inactive). Besides, the fold change is 1.07 (inactive) in test [6] (setting [14]) and 1.35 in [6] (setting [11]). In addition, the cell count in test [6] (setting [12]) is 11300; in [6] (setting [13]) it was 10600. Moreover, in test [7], the result was inactive. Besides, the z-score in test [8] is 0.18 (inactive).
In the case of `COc1ccc2c(c1)[C@@]13CCCC[C@H]1[C@@H](C2)NCC3`, the period change in test [1] is -0.085 h (inactive). In addition, the inhibition in test [4] is -5% (inactive). In addition, in [5], the fluorescence ratio (interference) is 1 (inactive). Further, the remaining activity in [2] is 108% (inactive).
Consider `CC(C)(O)[C@@H]1C2OC(=O)C1[C@]1(O)C[C@H]3O[C@]34C(=O)O[C@H]2[C@]14C` (some centres undefined) (tested in a mixture with another compound), for which the remaining activity in [2] was 128% (inactive). Besides, the outcome in test [7] was inactive.
With `CCCCCCC(C)(C)c1ccc([C@@H]2C[C@H](O)CC[C@H]2CCCO)c(O)c1`, in test [1], the period change was 0.01 h (inactive). For the same compound, in test [4], the inhibition is -4% (inactive). For the same compound, the fluorescence ratio (interference) in [5] is 1 (inactive). The remaining activity in [2] is 106% (inactive). Moreover, the fold change in test [6] (stronger effect = lower value) was 0.915 (inactive); in [6] (setting [11]) it was 0.979. Besides, the cell count was 5170 in test [6] (setting [12]) and 5640 in [6] (setting [13]).
Consider `CCc1c(C(=O)OC)ncc2[nH]c3cc(OC)c(OC)cc3c12`, for which, in [1], the period change was 0.185 h (inactive). Moreover, the remaining activity in test [2] is 93% (inactive).
The corresponding values for `COC(=O)c1cc2c(cn1)[nH]c1ccccc12` are 0.035 h (inactive) and 104% (inactive).
For `CCCN1CCC[C@@H](c2cccc(C#N)c2)C1` the same measures were -0.025 h (inactive) and 122% (inactive).
On to `N[C@H](CCCCCP(=O)(O)O)C(=O)O`, for which, in test [1], the period change is -0.025 h (inactive). Also, the remaining activity in test [2] was 114% (inactive).
`Nc1ncnc2c1ncn2[C@@H]1O[C@H](COP(=O)(O)CP(=O)(O)OP(=O)(O)O)[C@H](O)C1O` (some centres undefined): in [1], the period change is 0.01 h (inactive). In addition, the inhibition in test [4] was -1% (inactive). Further, the fluorescence ratio (interference) in test [5] was 1 (inactive). Also, in test [2], the remaining activity was 111% (inactive). The fold change is 1.06 (inactive) in test [6] (stronger effect = lower value) and 0.784 in test [6] (setting [11]). The values for the cell count in [6] (setting [12]) and in test [6] (setting [13]) were 11200 and 10600, respectively. In addition, the z-score in [8] was 2.36 (active).
With `CC(C)[C@H]1CN[C@H](C(=O)O)[C@H]1CC(=O)O`, the inhibition in test [4] is 1% (inactive). Also, in [5], the fluorescence ratio (interference) is 1 (inactive). Further, the remaining activity in test [2] is 93.8% (inactive). The fold change is 0.952 (inactive) in [6] (stronger effect = lower value) and 0.99 in [6] (setting [11]). For the same compound, the cell count worked out at 9550 in test [6] (setting [12]) and 10000 in test [6] (setting [13]). Further, the outcome in test [7] was inactive. Moreover, in [8], the z-score was 0.11 (inactive).
As for `O=C(O)C1C2CCC(O2)C1C(=O)O` (centres undefined), in [1], the period change is 0.03 h (inactive). In test [9], the survival is 66 (inactive). Further, the remaining activity in [2] was 81.7% (inactive).
In the case of `O=P(O)(O)C(Cl)(Cl)P(=O)(O)O`, the period change in test [1] is -0.115 h (inactive). In [4], the inhibition is -2% (inactive). The fluorescence ratio (interference) in test [5] is 1 (inactive). In addition, the remaining activity in [2] was 94.8% (inactive). For the same compound, the fold change is 0.966 (inactive) and 0.892 (inactive) in [6] (stronger effect = lower value); 1.44 and 0.98 in test [6] (setting [11]). Further, the cell count in test [6] (setting [12]) is 9450 and 9630; in [6] (setting [13]) it was 9790 and 10800. Moreover, the z-score in test [8] is 1.8 (inactive) and 0.645 (inactive).
Take `Clc1ccc(C(c2ccc(Cl)cc2)n2cc[n+](CC(OCc3ccc(Cl)cc3Cl)c3ccc(Cl)cc3Cl)c2)cc1` (centres undefined): the period change in [1] is -0.26 h (inactive). In addition, in test [4], the inhibition was -3% (inactive). Further, the fluorescence ratio (interference) in test [5] was 0.9 (inactive). For the same compound, the remaining activity in test [2] was 106% (inactive). In addition, the fold change in [6] (stronger effect = lower value) was 0.883 (inactive); in test [6] (setting [11]), 1.87. In addition, the cell count worked out at 1420 in test [6] (setting [12]) and 1610 in test [6] (setting [13]). For the same compound, the z-score in [8] is -1.52 (inactive).
For the compound `COc1ccc2c3c1O[C@H]1C(=O)CC[C@@]4(O)C(C2)N(CC2CC2)CCC314` (some centres undefined), in test [1], the period change is -0.115 h (inactive). Further, in test [2], the remaining activity is 120% (inactive).
For the compound `Oc1ccc2c3c1O[C@H]1c4[nH]c5ccccc5c4C[C@@]4(O)[C@@H](C2)N(CC2CC2)CC[C@]314`, the parasite load remaining in test [3] is 47.8% (inactive). This compound also came in with a viability in test [3] of 98.5%. In [2], the remaining activity was 108% (inactive). Further, the fold change in test [6] (stronger effect = lower value) was 0.934 (inactive); in test [6] (setting [11]), 1.1. Also, the values for the cell count in [6] (setting [12]) and in test [6] (setting [13]) were 8700 and 9320, respectively. The z-score in test [10] (MELAS cybrid survival, CellTiter-Glo 48 h, stronger effect = higher value) was 0.24 (inactive); in test [10] (Rieske KO mouse fibroblast survival, CellTiter-Glo 72 h) it was 0.662; in test [8], -0.405 (inactive).
With `C=CCN1CCc2cccc3c2[C@H]1Cc1ccc(O)c(O)c1-3`, the period change in test [1] was 0.185 h (inactive). Moreover, the inhibition in test [4] was -3% (inactive). Further, the fluorescence ratio (interference) in [5] is 1.1 (inactive). Also, the remaining activity in test [2] was 110% (inactive).
As for `CN(N=O)c1cc(O)ccc1O`, the period change in test [1] was 0.05 h (inactive). For the same compound, the inhibition in test [4] was -1% (inactive). Besides, the fluorescence ratio (interference) in test [5] was 1 (inactive). Moreover, in [2], the remaining activity was 103% (inactive). For the same compound, the fold change in test [6] (stronger effect = lower value) was 1.03 (inactive); in test [6] (setting [11]), 1.21. Also, the cell count came out at 9960 in test [6] (setting [12]) and 9640 in test [6] (setting [13]). Besides, the z-score in test [8] is -1.04 (inactive).
As for `NCC#Cc1ccccc1`, in [1], the period change is 0.045 h (inactive). In [2], the remaining activity was 96.6% (inactive).
In the case of `C[C@H](Cc1ccc2c(c1)OC(C(=O)O)(C(=O)O)O2)NC[C@H](O)c1cccc(Cl)c1`, the period change in test [1] was 0.1 h (inactive). For the same compound, the inhibition in test [4] is -3% (inactive). Further, in test [5], the fluorescence ratio (interference) is 1 (inactive). Moreover, in test [2], the remaining activity is 117% (inactive). The fold change was 1.02 (inactive) in test [6] (setting [14]) and 1.78 in test [6] (setting [11]). Besides, the cell count in [6] (setting [12]) came to 10500; in test [6] (setting [13]), 10300. Also, in test [8], the z-score was 0.755 (inactive).
